PubChem BioAssay (NCATS)
Results filed as inconclusive are left out. Calls of active or inactive are those of the source. Unless noted, calls come from the whole dose curve; as a rule, active = well fitted curve in the direction sought with a large enough effect; inconclusive = small, poorly fitted or top-dose-only effect, or another doubt; inactive = no such curve, though single readings can be large; an effect the other way counts as inactive or inconclusive.

Tests used:
[1] = target: Lysosomal acid glucosylceramidase (Homo sapiens) (UniProt P04062); assay: Glucocerebrosidase-p2 (AID 348; in the data active = potency below about 10 µM; note: potency is the fitted concentration of half-maximal effect); conditions: purified GBA, blue fluorogenic substrate, 40 min
Lysosomal acid glucosylceramidase (Homo sapiens), sequence (P04062 whole entry, looked up): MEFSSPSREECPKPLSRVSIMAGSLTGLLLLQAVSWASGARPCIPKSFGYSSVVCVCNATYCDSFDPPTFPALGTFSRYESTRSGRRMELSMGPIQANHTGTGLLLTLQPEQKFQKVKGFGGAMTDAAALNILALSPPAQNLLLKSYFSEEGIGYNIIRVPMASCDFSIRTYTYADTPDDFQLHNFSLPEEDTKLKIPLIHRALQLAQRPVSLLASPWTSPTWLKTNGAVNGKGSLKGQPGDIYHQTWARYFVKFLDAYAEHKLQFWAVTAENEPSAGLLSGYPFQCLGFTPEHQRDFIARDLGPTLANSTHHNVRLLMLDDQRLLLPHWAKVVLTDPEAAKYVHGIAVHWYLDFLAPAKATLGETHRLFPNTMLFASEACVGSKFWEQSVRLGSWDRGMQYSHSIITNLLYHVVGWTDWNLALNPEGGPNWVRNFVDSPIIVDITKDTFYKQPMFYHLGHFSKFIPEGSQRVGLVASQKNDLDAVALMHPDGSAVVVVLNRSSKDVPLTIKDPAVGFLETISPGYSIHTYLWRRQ
Procedure, shortened: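 Compounds titrated from 0.6 nM upwards against 0.2 nM enzyme in pH 5.9 citric acid/KH2PO4, taurocholate, tween-20; blue fluorogenic substrate 80 uM, 40 min room temperature, stopped and read Ex 365/Em 440 for AC50.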

[2] = AP1 Signaling Pathway (AID 357; active = well fitted curve in either direction with a large enough effect, not every such curve was filed as active;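 note: ME-180 reporter cells stimulated with EGF at its EC50 level; % is set by controls: 0 for no effect and ±100 for the full control effect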); conditions: ME-180 AP-1-bla reporter, EGF-induced, beta-lactamase ratio, 5 h; at 7.69 µM (top of the series) unless noted
Procedure, shortened: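 In this screen, ME-180 cells in Opti-MEM with 0.5% dialyzed FBS received EC50 EGF and compound titrations for 5 h. AP-1 reporter beta-lactamase was detected via CCF4 ratio, giving AC50 for positive and negative modulators.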

[3] = NFAT Signaling Pathway (AID 444; active = well fitted curve in either direction with a large enough effect, not every such curve was filed as active;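 note: carbachol stimulus at about its EC50 of 1 µM final; % is set by controls: 0 for no effect and ±100 for the full control effect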); conditions: Jurkat NFAT-bla M1, carbachol, beta-lactamase ratio, 5 h; at 7.69 µM (top of the series) unless noted
Procedure, shortened: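 Jurkat cells carrying an NFAT-driven β-lactamase reporter and co-transfected muscarinic M1 receptor were treated with compound plus carbachol (1 uM final, an EC50 level) for 5 h at 37 °C. CCF4 loading followed for 1 h at RT; 460/530 nm ratio gave %activity.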

[4] = Stat Signaling Pathway (AID 446; active = well fitted curve in either direction with a large enough effect, not every such curve was filed as active;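 note: ME-180 cervical cancer cells given 40 pM IL-6 alongside compound; SIE-controlled beta-lactamase reporter measured as 460/530 nm FRET emission ratio; % is set by controls: 0 for no effect and ±100 for the full control effect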); conditions: ME-180 SIE beta-lactamase reporter, IL-6 stimulated, 5 h; at 7.69 µM (top of the series) unless noted
Procedure, shortened: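 ME-180 SIE-bla cells; overnight plating; cpd + IL-6 40 pM, 5 h, 37 C; LiveBLAzer 2.5 h RT; 460/530 nm emission ratio. Normalized to 300 pM IL-6 and 125 nM JAK inhibitor controls.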

[5] = target: Glucocorticoid receptor (Homo sapiens) (UniProt P04150); assay: GR-GFP Redistribution (AID 450;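 active = compounds whose dose series gives a full or clear partial fitted curve of increased nuclear translocation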; note: potency is the fitted concentration of half-maximal effect); conditions: U2OS GR-GFP nuclear translocation, laser cytometry, 2 h
Glucocorticoid receptor (Homo sapiens), sequence (P04150 whole entry, looked up, the tested form may be a part): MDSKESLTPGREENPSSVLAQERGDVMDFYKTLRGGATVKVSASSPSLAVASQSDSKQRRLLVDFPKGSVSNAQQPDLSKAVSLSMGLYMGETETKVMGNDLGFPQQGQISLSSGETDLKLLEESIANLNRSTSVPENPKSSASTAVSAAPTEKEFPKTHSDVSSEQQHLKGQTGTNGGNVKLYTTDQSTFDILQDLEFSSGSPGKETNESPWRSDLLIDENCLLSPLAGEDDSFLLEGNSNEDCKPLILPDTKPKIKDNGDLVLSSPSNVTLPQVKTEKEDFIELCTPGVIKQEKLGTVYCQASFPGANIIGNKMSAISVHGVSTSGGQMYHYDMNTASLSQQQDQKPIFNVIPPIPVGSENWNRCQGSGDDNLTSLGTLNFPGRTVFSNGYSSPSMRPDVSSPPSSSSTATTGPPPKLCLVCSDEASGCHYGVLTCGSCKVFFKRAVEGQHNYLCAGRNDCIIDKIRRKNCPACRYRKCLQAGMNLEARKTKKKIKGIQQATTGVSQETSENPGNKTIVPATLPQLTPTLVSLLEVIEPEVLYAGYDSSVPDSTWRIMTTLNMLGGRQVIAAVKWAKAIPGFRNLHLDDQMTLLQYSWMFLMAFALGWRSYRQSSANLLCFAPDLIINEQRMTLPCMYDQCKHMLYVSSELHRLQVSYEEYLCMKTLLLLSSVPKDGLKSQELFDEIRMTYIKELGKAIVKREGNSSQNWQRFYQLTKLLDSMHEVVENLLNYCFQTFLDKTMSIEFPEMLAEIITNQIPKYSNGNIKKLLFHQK

[6] = target: Glucocorticoid receptor (Homo sapiens) (UniProt P04150); assay: GR-EFC Redistribution (AID 451; calls by dose curve; note: potency is the fitted concentration of half-maximal effect); conditions: CHO-K1 GR-EFC translocation, beta-gal luminescence, 2 h
Procedure, shortened: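 CHO-K1 cells stably expressing nuclear-localized β-gal enzyme acceptor and GR fused C-terminally to the enzyme donor fragment; ligand-driven nuclear translocation restores β-gal by complementation. Compounds titrated up to 46 uM final, 2 h at 37 °C; luminescence read.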

[7] = target: Mitogen-activated protein kinase 10 (Mus musculus) (UniProt Q61831); assay: JNK3 AlphaScreen Assay (AID 530; active = well fitted curve in either direction with a large enough effect, not every such curve was filed as active;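 note: kinase came from lysate of stimulated human HepG2 cells; signal reports phosphorylation of biotinylated GST-cJun 1-79 at Ser73 with 10 µM ATP; % is set by controls: 0 for no effect and ±100 for the full control effect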); conditions: JNK3 lysate, c-Jun phosphorylation; series mostly up to 11.4 µM
Procedure, shortened: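 Inhibitors reduce antibody binding to phosphorylated biotin-cJun, lowering AlphaScreen luminescence. Lysates from HepG2 cells pre-activated by IL-1beta plus TNF-alpha supplied JNK3; compounds were titrated.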

[8] = target: 3',5'-cyclic-AMP phosphodiesterase 4B (Homo sapiens) (UniProt Q07343); assay: qHTS Assay for Inhibitors of PDE-IV (AID 607; active = well fitted activation curve with a large enough effect in the main read-out, with a control signal flat, not every such curve was filed as active; note: % of control where 0% means no effect); conditions: HEK293 ACTOne CNG channel cells, membrane potential fluorescence; series mostly up to 22.9 µM
3',5'-cyclic-AMP phosphodiesterase 4B (Homo sapiens), sequence (Q07343 whole entry, looked up): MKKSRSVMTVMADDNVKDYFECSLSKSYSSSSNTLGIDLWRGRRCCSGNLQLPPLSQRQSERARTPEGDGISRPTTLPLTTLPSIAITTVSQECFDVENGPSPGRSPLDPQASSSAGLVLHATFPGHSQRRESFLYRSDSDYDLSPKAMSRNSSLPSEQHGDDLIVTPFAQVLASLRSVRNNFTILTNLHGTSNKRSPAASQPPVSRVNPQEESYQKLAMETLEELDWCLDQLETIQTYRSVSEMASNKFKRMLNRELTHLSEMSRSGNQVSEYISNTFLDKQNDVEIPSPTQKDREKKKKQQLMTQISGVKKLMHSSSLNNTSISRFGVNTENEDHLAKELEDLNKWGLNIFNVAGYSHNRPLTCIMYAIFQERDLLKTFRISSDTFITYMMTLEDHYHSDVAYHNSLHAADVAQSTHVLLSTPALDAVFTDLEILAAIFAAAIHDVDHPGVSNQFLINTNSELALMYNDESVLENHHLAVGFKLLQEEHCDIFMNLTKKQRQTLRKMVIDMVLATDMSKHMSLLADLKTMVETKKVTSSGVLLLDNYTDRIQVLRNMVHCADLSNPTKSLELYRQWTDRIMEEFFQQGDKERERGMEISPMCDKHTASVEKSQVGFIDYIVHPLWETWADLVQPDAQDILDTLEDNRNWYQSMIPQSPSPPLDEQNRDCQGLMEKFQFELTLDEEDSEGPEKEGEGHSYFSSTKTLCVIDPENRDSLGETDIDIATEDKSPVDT
Procedure, shortened: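 ACTOne HEK293 cells carry a modified cAMP-gated CNG channel and express endogenous PDE4; plated 1000 cells/well, compounds up to 22.9 uM final. Membrane-potential dye fluorescence (ex 535/em 590) was read; parental cells received 10 uM forskolin + 100 uM RO 20-1724.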

[9] = target: ATP-dependent 6-phosphofructokinase (Trypanosoma brucei brucei) (UniProt O15648); assay: qHTS Assay to Find Inhibitors of T. brucei phosphofructokinase: hit validation (AID 492961); conditions: T. brucei PFK, ADP-Glo luminescence; series mostly up to 51.4 µM
ATP-dependent 6-phosphofructokinase (Trypanosoma brucei brucei), sequence (O15648 whole entry, looked up): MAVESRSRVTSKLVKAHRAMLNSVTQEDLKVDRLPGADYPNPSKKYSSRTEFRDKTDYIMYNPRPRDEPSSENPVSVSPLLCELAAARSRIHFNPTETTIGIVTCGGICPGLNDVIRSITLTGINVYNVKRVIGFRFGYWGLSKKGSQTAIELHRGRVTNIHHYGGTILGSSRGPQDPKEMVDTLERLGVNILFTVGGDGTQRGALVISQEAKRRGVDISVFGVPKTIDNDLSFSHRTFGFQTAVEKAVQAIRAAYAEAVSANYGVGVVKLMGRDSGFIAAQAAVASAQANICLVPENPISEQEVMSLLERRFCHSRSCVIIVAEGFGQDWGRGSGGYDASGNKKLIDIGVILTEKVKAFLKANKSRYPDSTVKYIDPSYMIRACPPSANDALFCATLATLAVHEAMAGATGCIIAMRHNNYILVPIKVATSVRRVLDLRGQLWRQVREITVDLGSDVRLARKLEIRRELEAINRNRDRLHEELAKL
Procedure, shortened: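 Percent activity derived from corrected luminescence, normalized between 0x and 1x enzyme controls, then fitted to concentration-response curves. Conditions: 1.25 nM PFK, 0.1 mM ATP, 0.5 mM F6P, 45 min RT.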

[10] = target: Ubiquitin carboxyl-terminal hydrolase 1 (Homo sapiens) (UniProt O94782); assay: Inhibitors of USP1/UAF1: Pilot qHTS (AID 504865); conditions: purified USP1/UAF1, Ub-rhodamine cleavage fluorescence; series mostly up to 114 µM;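 note: rhodamine fluorescence freed from ubiquitin-rhodamine substrate followed over time; top concentration of the series differs between compounds; % is set by controls: 0 for no effect and ±100 for the full control effect; nearly all actives have a fitted effect of over 35% in size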
Ubiquitin carboxyl-terminal hydrolase 1 (Homo sapiens), sequence (O94782 whole entry, looked up): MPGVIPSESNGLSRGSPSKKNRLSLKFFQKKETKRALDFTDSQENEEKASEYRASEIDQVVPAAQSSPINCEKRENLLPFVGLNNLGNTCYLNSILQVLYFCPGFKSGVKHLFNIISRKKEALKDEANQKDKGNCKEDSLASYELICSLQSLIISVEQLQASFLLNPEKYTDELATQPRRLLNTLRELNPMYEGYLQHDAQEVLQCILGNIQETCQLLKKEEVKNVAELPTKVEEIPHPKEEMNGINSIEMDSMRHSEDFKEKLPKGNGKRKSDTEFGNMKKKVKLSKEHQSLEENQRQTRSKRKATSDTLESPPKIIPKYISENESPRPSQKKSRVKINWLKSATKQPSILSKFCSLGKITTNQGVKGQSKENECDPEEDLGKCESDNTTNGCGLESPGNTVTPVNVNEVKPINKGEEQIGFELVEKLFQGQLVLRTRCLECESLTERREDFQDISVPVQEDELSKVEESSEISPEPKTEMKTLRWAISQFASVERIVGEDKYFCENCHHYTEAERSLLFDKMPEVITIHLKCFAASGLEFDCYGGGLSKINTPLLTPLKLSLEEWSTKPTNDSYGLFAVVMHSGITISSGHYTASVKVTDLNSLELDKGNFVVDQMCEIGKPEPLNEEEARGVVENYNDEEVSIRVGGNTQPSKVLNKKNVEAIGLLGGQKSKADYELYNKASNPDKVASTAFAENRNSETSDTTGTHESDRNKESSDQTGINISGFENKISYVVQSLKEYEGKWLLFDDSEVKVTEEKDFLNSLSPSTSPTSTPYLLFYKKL
Procedure, shortened: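 Kinetic fluorescence assay: 1nM USP1/UAF1, 15 min compound preincubation, then 150nM Ub-Rho; 480/540 nm.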

[11] = target: Luciferin 4-monooxygenase (Photinus pyralis) (UniProt P08659); assay: Biochemical firefly luciferase enzyme assay for NPC (AID 624030);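 note: purified P. pyralis luciferase at 10 nM with luciferin and ATP substrate; 0% = DMSO and -100% = full luciferase inhibition by PTC124 control; nearly all actives have a fitted effect of over 70% in size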; conditions: purified P. pyralis luciferase, luminescence, 5 min; series mostly up to 58.6 µM
Luciferin 4-monooxygenase (Photinus pyralis), sequence (P08659 whole entry, looked up): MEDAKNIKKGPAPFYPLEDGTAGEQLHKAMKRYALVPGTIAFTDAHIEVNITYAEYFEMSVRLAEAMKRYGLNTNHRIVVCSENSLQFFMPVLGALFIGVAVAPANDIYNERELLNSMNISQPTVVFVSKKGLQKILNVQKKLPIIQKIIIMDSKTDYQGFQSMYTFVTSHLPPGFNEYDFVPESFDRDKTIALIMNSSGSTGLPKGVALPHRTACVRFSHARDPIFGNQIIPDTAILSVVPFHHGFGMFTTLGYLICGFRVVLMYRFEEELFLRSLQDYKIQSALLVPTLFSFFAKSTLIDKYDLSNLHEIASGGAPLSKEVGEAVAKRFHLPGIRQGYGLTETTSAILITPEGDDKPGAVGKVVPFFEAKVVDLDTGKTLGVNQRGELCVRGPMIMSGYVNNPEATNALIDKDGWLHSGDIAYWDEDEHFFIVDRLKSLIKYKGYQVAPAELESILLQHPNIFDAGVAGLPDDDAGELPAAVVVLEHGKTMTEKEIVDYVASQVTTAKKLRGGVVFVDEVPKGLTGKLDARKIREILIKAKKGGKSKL
Procedure, shortened: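 Counter-screen for direct inhibition of the luciferase enzyme by approved-drug library compounds, run at 10 nM enzyme in 50 mM Tris acetate (final). Luminescence was read within 5 min of enzyme-buffer addition and normalized to PTC124 versus DMSO (0%).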

[12] = S16 Schwann cell viability assay (CellTiter-Glo assay) (AID 624031); conditions: S16 rat Schwann cells viability, 24 h; series mostly up to 57.5 µM;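 note: cellular ATP luminescence as a viability measure; plate controls were DMSO-treated cells for no effect and cell-free wells for full effect; nearly all actives have a fitted effect of over 70% in size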
Procedure, shortened: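 Native S16 rat Schwann cells, 500-750 cells/well in DMEM with 10% FBS, dosed with compound after overnight culture and incubated 24h at 37 degree Celsius/5% CO2. Viability by CellTiter-Glo luminescence; % activity normalized to no-cell wells and DMSO-treated cells.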

[13] = S16 Schwann cell PMP22 intronic element firefly luciferase assay (AID 624032); conditions: S16 rat Schwann cells, PMP22 element FLuc, 24 h; series mostly up to 57.5 µM;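 note: plate controls were DMSO for no effect and PTC124 positive control mean for full effect; nearly all actives have a fitted effect of over 30% in size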
Procedure, shortened: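 Rat S16 Schwann cells stably carrying a PMP22 intronic element-driven Fluc reporter were seeded overnight, then exposed to compounds for 24 h at 37 °C. Luminescence was normalized to PTC124 (positive control) and DMSO (0% activity).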

[14] = S16 Schwann cell PMP22 intronic element beta-lactamase assay (AID 624044; calls by dose curve;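 note: 0% = DMSO and -100% = potassium clavulanate positive control; nearly all actives have a fitted effect of over 15% in size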); conditions: S16 rat Schwann cells, PMP22 element beta-lactamase FRET, 24 h; series mostly up to 38.3 µM
Procedure, shortened: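 Rat S16 Schwann cells with beta-Lac driven by a PMP22 intronic element, compound-treated 24 h at 37 °C. LiveBLAzer FRET B/G read: 460 nm normalized to potassium clavulanate vs DMSO; 535 nm FRET as viability; concentration-effect curves classified.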

[15] = qHTS profiling for inhibitors of Plasmodium falciparum proliferation (AID 504749);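 note: 0% = DMSO vehicle and full inhibition = artemisinin control; nearly all actives have a fitted effect of over 60% in size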; conditions: P. falciparum in erythrocytes, SYBR Green DNA, 72 h, at 28.7 µM (top of the series)
Procedure, shortened: (§1)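 Parasite proliferation within erythrocytes, 72 h exposure. Endpoint: SYBR Green I fluorescence after overnight lysis at room temperature. Controls: 0.29 uM artemisinin, DMSO.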

3D7 = assay: as above; conditions: P. falciparum in erythrocytes, SYBR Green DNA, 72 h; series mostly up to 28.7 µM
Procedure, shortened: as §1

7G8 = assay: as above; conditions: P. falciparum in erythrocytes, SYBR Green DNA, 72 h; series mostly up to 28.7 µM
Procedure, shortened: as §1

AA1029 = assay: as above; conditions: P. falciparum in erythrocytes, SYBR Green DNA, 72 h; series mostly up to 28.7 µM
Procedure, shortened: as §1

AS120 = assay: as above; conditions: P. falciparum in erythrocytes, SYBR Green DNA, 72 h; series mostly up to 28.7 µM
Procedure, shortened: as §1

ATS189 = assay: as above; conditions: P. falciparum in erythrocytes, SYBR Green DNA, 72 h; series mostly up to 28.7 µM
Procedure, shortened: as §1

ATS95 = assay: as above; conditions: P. falciparum in erythrocytes, SYBR Green DNA, 72 h; series mostly up to 28.7 µM
Procedure, shortened: as §1

C2A = assay: as above; conditions: P. falciparum in erythrocytes, SYBR Green DNA, 72 h; series mostly up to 28.7 µM
Procedure, shortened: as §1

CP185 = assay: as above; conditions: P. falciparum in erythrocytes, SYBR Green DNA, 72 h; series mostly up to 28.7 µM
Procedure, shortened: as §1

CP191 = assay: as above; conditions: P. falciparum in erythrocytes, SYBR Green DNA, 72 h; series mostly up to 28.7 µM
Procedure, shortened: as §1

CP192 = assay: as above; conditions: P. falciparum in erythrocytes, SYBR Green DNA, 72 h; series mostly up to 28.7 µM
Procedure, shortened: as §1

CP194 = assay: as above; conditions: P. falciparum in erythrocytes, SYBR Green DNA, 72 h; series mostly up to 28.7 µM
Procedure, shortened: as §1

CP201 = assay: as above; conditions: P. falciparum in erythrocytes, SYBR Green DNA, 72 h; series mostly up to 28.7 µM
Procedure, shortened: as §1

CP203 = assay: as above; conditions: P. falciparum in erythrocytes, SYBR Green DNA, 72 h; series mostly up to 28.7 µM
Procedure, shortened: as §1

CP211 = assay: as above; conditions: P. falciparum in erythrocytes, SYBR Green DNA, 72 h; series mostly up to 28.7 µM
Procedure, shortened: as §1

CP215 = assay: as above; conditions: P. falciparum in erythrocytes, SYBR Green DNA, 72 h; series mostly up to 28.7 µM
Procedure, shortened: as §1

CP217 = assay: as above; conditions: P. falciparum in erythrocytes, SYBR Green DNA, 72 h; series mostly up to 28.7 µM
Procedure, shortened: as §1

CP237 = assay: as above; conditions: P. falciparum in erythrocytes, SYBR Green DNA, 72 h; series mostly up to 28.7 µM
Procedure, shortened: as §1

CP238 = assay: as above; conditions: P. falciparum in erythrocytes, SYBR Green DNA, 72 h; series mostly up to 28.7 µM
Procedure, shortened: as §1

CP247 = assay: as above; conditions: P. falciparum in erythrocytes, SYBR Green DNA, 72 h; series mostly up to 28.7 µM
Procedure, shortened: as §1

CP250 = assay: as above; conditions: P. falciparum in erythrocytes, SYBR Green DNA, 72 h; series mostly up to 28.7 µM
Procedure, shortened: as §1

CP252 = assay: as above; conditions: P. falciparum in erythrocytes, SYBR Green DNA, 72 h; series mostly up to 28.7 µM
Procedure, shortened: as §1

O=C(O)[C@@H](O)[C@@H](O)[C@H](O)C(=O)CO
inactive: Potency [1] > 11.4 µM | activity change, negative = inhibition [2] -1.75% | activity change, negative = inhibition [3] -10.1% | activity, negative = inhibition [4] 9.54% | Potency [5] > 46 µM | Potency [6] > 9.22 µM | Potency [7] | Potency [8] | outcome [9] | Potency [10] | outcome [11] | Potency [12] | Potency [13] | outcome [14] | activity, negative = inhibition ([15]; parasite line A) 6.93% | activity, negative = inhibition ([15]; parasite line B) 7.4% | Potency (3D7) | Potency (7G8) | Potency (AA1029) | Potency (AS120) | Potency (ATS189) | Potency (ATS95) | Potency (C2A) | Potency (CP185) | Potency (CP191) | Potency (CP192) | Potency (CP194) | Potency (CP201) | Potency (CP203) | Potency (CP211) | Potency (CP215) | Potency (CP217) | Potency (CP237) | Potency (CP238) | Potency (CP247) | Potency (CP250) | Potency (CP252)
